Measurements as given in PubChem BioAssay (Tox21).
Several values for one entry are separate records, joined by “and”; a condition that tells them apart may be missing. Identical values can stand only once. Results filed as inconclusive are left out. Activity calls are given as the source filed them. Unless noted, the call rests on the fitted dose curve; in most records, active means well fitted curve in the direction sought with a large enough effect in the repeat runs; inconclusive means weak or mixed curves; inactive means no such curve, though single readings can be large; an effect the other way counts as inactive or inconclusive.

Key:
[1] = biological target: Progesterone receptor (Homo sapiens) (UniProt P06401); experiment: qHTS assay to identify small molecule agonists of the progesterone receptor (PR) signaling pathway (AID 1346784; calls by dose curve; further: nearly all actives have a fitted effect of over 30% in size)
Chain of Progesterone receptor (Homo sapiens) (P06401 whole entry, looked up): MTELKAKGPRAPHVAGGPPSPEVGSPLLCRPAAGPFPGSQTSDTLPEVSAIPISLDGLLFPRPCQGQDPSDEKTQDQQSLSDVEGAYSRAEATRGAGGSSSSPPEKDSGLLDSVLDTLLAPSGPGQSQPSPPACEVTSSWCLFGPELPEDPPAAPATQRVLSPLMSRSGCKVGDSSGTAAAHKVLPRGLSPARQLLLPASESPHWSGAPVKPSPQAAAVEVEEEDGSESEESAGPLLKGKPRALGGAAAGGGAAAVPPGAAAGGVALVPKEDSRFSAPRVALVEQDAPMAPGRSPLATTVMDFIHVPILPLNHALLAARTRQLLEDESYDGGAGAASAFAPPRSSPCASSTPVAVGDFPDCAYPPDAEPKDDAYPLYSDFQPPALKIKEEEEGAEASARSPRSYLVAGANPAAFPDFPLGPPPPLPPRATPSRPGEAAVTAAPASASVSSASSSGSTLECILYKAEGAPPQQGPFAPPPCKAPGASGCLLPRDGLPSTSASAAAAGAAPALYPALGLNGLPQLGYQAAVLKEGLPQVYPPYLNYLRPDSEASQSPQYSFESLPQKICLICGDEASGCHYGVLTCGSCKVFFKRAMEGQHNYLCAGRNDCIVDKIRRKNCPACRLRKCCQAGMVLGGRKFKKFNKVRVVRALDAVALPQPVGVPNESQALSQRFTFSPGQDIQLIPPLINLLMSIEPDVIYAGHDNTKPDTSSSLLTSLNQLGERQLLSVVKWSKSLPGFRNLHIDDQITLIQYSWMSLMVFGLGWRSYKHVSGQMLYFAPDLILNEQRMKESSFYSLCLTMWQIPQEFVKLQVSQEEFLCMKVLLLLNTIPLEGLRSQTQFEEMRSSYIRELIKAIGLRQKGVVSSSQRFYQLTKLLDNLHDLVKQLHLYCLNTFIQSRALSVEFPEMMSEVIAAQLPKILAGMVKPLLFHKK
How it was run: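 Cells (PR-UAS-bla HEK 293T, GripTite) were plated in assay medium containing 2% charcoal-stripped FBS and incubated 6 hr. Test compounds in DMSO were added for 16 hr at 37C. FRET substrate was then loaded for 2 hr at room temperature before fluorescence reading.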

[2] = biological target: Progesterone receptor (Homo sapiens) (UniProt P06401); experiment: qHTS assay to identify small molecule antagonists of the progesterone receptor (PR) signaling pathway (AID 1346795; active means well fitted inhibition curve with a large enough effect in the signal ratio in the repeat runs, not every such curve was filed as active; the % refers to the signal ratio; further: potency means the concentration at half of the fitted maximal effect)
How it was run: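 Antagonist mode: compounds tested against 1 nM (final) promegestone stimulation in HEK293T cells expressing PR-UAS-bla reporter, 16 hr at 37C, 5% CO2; beta-lactamase activity detected via B/G FRET substrate after 2 hr at room temperature.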

[3] = qHTS assay to identify small molecule antagonists of the progesterone receptor (PR) signaling pathway - cell viability counter screen (AID 1346798); further: series mostly up to about 92 µM; nearly all actives have a fitted effect of over 50% in size
How it was run: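 Counter screen for cytotoxicity: viability of PR-UAS-bla HEK293T cells was measured with CellTiter-Glo luminescence following 16 hr compound exposure in the presence of R5020.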

[4] = qHTS assay to identify small molecule agonists of the progesterone receptor (PR) signaling pathway - cell viability counter screen (AID 1346799; calls by dose curve; further: nearly all actives have a fitted effect of over 45% in size)
How it was run: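 Cells (PR-UAS-bla HEK293T) are plated at 3,000/well in 2% charcoal-stripped FBS medium, rested 6 hr, dosed and incubated 16 hr at 37C. CellTiter-Glo is then added and luminescence measured after 30 min at room temperature.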

[5] = qHTS assay to identify small molecule antagonists of the TGF-beta/Smad signaling pathway - cell viability counter screen (AID 1346824); further: nearly all actives have a fitted effect of over 50% in size
How it was run: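 SBE-bla HEK 293T cells were plated overnight at 37 C, then given compounds in DMSO plus TGF-beta1 (added as 0.25 ng/mL solution) for 5 hr. After the bla read, CellTiter-Glo was added to the same wells and luminescence read after 30 min at room temperature.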

[6] = qHTS assay to identify small molecule agonists of the TGF-beta/Smad signaling pathway - cell viability counter screen (AID 1346829); further: top concentration of the series differs between compounds; nearly all actives have a fitted effect of over 45% in size
How it was run: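 Luminescence from CellTiter-Glo, read after a 30 min room-temperature incubation, gives cell viability of SBE-bla HEK 293T cells treated 5 hr with compounds at 37 C.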

[7] = qHTS assay to identify small molecule agonists of the TGF-beta/Smad signaling pathway (AID 1346859; active means well fitted activation curve with a large enough effect in the signal ratio in the repeat runs, not every such curve was filed as active; the % refers to the signal ratio; further: series mostly up to about 77 µM)
How it was run: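 Reporter line: HEK 293T with stably integrated SBE-controlled beta-lactamase. Compound exposure lasts 5 hr at 37 C and 5% CO2; substrate loading follows for 2 hr at room temperature, with emission read at 460 and 530 nm.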

[8] = biological target: Thyrotropin-releasing hormone receptor (Homo sapiens) (UniProt P34981); experiment: qHTS assay to identify small molecule antagonists of the thyrotropin-releasing hormone receptor (TRHR) signaling pathway (AID 1346877; active means well fitted inhibition curve with a large enough effect in the repeat runs, not every such curve was filed as active; further: series mostly up to about 51 µM)
Chain of Thyrotropin-releasing hormone receptor (Homo sapiens) (P34981 whole entry, looked up): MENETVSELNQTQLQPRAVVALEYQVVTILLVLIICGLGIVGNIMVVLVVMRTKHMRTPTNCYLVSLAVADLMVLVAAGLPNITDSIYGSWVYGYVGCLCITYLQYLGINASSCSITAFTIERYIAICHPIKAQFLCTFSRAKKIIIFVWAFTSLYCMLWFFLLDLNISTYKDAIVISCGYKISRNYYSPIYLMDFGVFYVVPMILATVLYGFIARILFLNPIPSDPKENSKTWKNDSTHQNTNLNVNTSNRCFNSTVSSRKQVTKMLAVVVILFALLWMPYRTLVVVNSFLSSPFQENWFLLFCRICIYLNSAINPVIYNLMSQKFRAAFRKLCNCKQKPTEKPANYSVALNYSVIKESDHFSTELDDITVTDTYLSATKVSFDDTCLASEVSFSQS
How it was run: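 Screening used HEK293 cells engineered with TRHR, with a brief 5 min room-temperature compound exposure preceding addition of TRH to 1 nM. The read-out was kinetic calcium-dye fluorescence, concentration-response from 15 doses in triplicate.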

[9] = biological target: Thyrotropin-releasing hormone receptor (Homo sapiens) (UniProt P34981); experiment: qHTS assay to identify small molecule agonists of the thyrotropin-releasing hormone receptor (TRHR) signaling pathway (AID 1346891; calls by dose curve;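 further: HEK293 cells expressing TRHR with calcium dye readout; series mostly up to about 58 µM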)
How it was run: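 Cells: TRHR-Hek293, seeded and incubated 18 h. Dye loading: 2 h at 37 °C. Compound added from DMSO stock by pin tool. Read-out: kinetic calcium fluorescence over 3 min.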

[10] = Human pregnane X receptor (PXR) small molecule agonists, qHTS cell viability counter screen (AID 1346977); further: nearly all actives have a fitted effect of over 50% in size
How it was run: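 Cytotoxicity counter screen run in the same wells as the PXR luciferase assay, using PXR-Luc HepG2 cells in charcoal-stripped serum medium. Viability: CellTiter-Fluor fluorescence after 24hr compound treatment.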

[11] = Caspase-3/7 induction in HepG2 cells by small molecules, qHTS assay (AID 1346978); further: nearly all actives have a fitted effect of over 15% in size
How it was run: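 Wild-type HepG2 cells (2,000/well) were settled 5 h at 37 C, 5% CO2, then exposed to compounds in DMSO for 17 h. Caspase-3/7 activity was read by luminescence 30 min after adding Caspase-Glo 3/7 reagent at room temperature.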

[12] = Caspase-3/7 induction in CHO-K1 cells by small molecules, qHTS cell viability counter screen (AID 1346979); further: nearly all actives have a fitted effect of over 35% in size; further: potency means the concentration at half of the fitted maximal effect
How it was run: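 Cytotoxicity counter screen run in parallel with the caspase-3/7 assay: CHO-K1 cells, 16hr compound treatment at 37C, then CellTiter-Fluor for 1hr before fluorescence reading.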

[13] = Caspase-3/7 induction in CHO-K1 cells by small molecules, qHTS assay (AID 1346980); further: nearly all actives have a fitted effect of over 15% in size
How it was run: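 Wild-type cells were seeded at 1,500 per well and settled 5 hr at 37 C, 5% CO2, then exposed to DMSO-dissolved compounds for 17 hr. Caspase-Glo 3/7 reagent was added, and luminescence was read after 30min at room temperature.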

[14] = Caspase-3/7 induction in HepG2 cells by small molecules, qHTS cell viability counter screen (AID 1346981); further: nearly all actives have a fitted effect of over 30% in size; further: potency means the concentration at half of the fitted maximal effect; on activity change, negative = cytotoxicity: series mostly up to about 92 µM
How it was run: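 Multiplexed with the caspase-3/7 assay: HepG2 cells, 16 hr compound treatment, CellTiter-Fluor viability detection by fluorescence.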

[15] = biological target: Nuclear receptor subfamily 1 group I member 2 (Homo sapiens) (UniProt O75469); experiment: Human pregnane X receptor (PXR) small molecule agonists, qHTS assay (AID 1346982); further: nearly all actives have a fitted effect of over 35% in size; further: potency means the concentration at half of the fitted maximal effect
Chain of Nuclear receptor subfamily 1 group I member 2 (Homo sapiens) (O75469 whole entry, looked up): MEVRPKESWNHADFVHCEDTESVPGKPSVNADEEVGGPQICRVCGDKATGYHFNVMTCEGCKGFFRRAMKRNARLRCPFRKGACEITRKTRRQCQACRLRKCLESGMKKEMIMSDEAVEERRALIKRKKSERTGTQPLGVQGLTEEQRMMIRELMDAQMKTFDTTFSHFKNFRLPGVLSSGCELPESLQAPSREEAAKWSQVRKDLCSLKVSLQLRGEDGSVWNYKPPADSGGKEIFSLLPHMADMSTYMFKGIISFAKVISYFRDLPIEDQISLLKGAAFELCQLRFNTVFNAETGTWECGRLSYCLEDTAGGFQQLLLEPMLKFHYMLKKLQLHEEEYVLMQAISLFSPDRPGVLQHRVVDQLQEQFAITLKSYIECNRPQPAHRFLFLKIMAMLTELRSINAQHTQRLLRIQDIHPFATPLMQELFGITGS
How it was run: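 We seeded PXR-Luc HepG2 cells in assay medium containing 5% charcoal-stripped FBS, added compounds 5 hr later, incubated 24 hr, and read luminescence with ONE-Glo reagent.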

[16] = biological target: Acetylcholinesterase (Homo sapiens) (UniProt P22303); experiment: Acetylcholinesterase (AChE) small molecule antagonists: enzyme-based qHTS assay (AID 1347397; calls by dose curve; further: nearly all actives have a fitted effect of over 55% in size); details: Potency: AChE enzyme activity inhibition
Chain of Acetylcholinesterase (Homo sapiens) (P22303 whole entry, looked up): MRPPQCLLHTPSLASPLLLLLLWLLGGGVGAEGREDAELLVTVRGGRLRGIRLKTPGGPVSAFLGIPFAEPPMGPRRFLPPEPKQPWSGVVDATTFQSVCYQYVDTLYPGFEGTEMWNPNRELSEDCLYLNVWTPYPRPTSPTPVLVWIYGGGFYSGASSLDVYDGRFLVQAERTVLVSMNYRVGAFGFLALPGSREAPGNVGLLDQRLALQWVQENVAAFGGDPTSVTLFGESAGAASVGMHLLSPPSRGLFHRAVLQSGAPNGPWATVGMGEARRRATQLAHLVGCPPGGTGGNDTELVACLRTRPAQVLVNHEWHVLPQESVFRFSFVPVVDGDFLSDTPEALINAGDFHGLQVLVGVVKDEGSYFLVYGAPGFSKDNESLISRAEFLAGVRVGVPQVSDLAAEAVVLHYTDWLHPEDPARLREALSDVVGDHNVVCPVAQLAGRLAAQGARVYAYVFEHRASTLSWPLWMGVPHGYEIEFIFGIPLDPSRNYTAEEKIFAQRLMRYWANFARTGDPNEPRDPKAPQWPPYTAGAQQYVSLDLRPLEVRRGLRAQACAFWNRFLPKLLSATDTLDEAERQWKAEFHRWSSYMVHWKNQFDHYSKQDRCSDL
How it was run: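 Recombinant human AChE, dispensed at 50 mU/mL, was preincubated with Tox21 10K compounds or DMSO vehicle for 30 min at room temperature. DTNB plus acetylthiocholine was then added, and thiocholine was measured colorimetrically after a further 10 min.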

[17] = biological target: Acetylcholinesterase (Homo sapiens) (UniProt P22303); experiment: Acetylcholinesterase (AChE) small molecule antagonists: colormetric cell-based qHTS assay (AID 1347395; calls by dose curve; further: nearly all actives have a fitted effect of over 30% in size)
How it was run: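 Cells (SH-SY5Y, 2,000 per well) are seeded and left overnight at 37 C. Compound is added for 30 min, then DTNB and acetylthiocholine for a further 90 min at 37 C before absorbance-based thiocholine detection.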
On the % scale 0 is the no-effect control and ±100 the full control effect.

Clc1c(Cl)c(Cl)c(Cl)c(Cl)c1Cl
inactive: activation [1] -0.806% [at 8.39 µM] | activity change, negative = inhibition [2] -1.77% [at 8.39 µM] | activity change, negative = cytotoxicity [3] -0.673% [at 8.39 µM] | activity change, negative = cytotoxicity [4] 14.7% [at 8.39 µM] | viability change, negative = cytotoxic [5] 1.21% [at 6.97 µM] | activity change, negative = cytotoxicity [6] 6.4% [at 6.97 µM] | activation [7] -0.619% [at 6.97 µM] | activity, negative = inhibition [8] 0.118% [at 4.65 µM] | activation [9] -0.641% [at 5.23 µM] | activity change, negative = cytotoxicity [10] 0.664% [at 8.39 µM] | caspase activation [11] -1.49% [at 8.39 µM] | activity change, negative = cytotoxicity [12] 0.636% [at 8.39 µM] | caspase-3/7 activation [13] 0.528% [at 8.39 µM] | activity change, negative = cytotoxicity [14] -1.11% [at 8.39 µM] | activation [15] -14.4% [at 8.39 µM] | activity change, negative = inhibition [16] -1.5% [at 10.5 µM]

CSC(=O)c1c(C(F)F)nc(C(F)(F)F)c(C(=O)SC)c1CC(C)C
active: Potency [2] 30.5 µM | Potency [15] 4.83 µM
inactive: Potency [1] | Potency [3] | Potency [4] | Potency [5] | Potency [6] | outcome [7] | Potency [8] | Potency [9] | Potency [10] | Potency [11] | Potency [13] | Potency [14] | Potency [17] | Potency [16]

CC(=O)[O-].CC(=O)[O-].O.O.O.[Pb+2]
inactive: Potency [1] | Potency [2] | Potency [3] | Potency [4] | Potency [5] | Potency [6] | outcome [7] | Potency [10] | Potency [11] | Potency [12] | Potency [13] | Potency [14]

ClC(Cl)C(Cl)(Cl)Cl
inactive: Potency [1] | Potency [2] | Potency [3] | Potency [4] | Potency [5] | Potency [6] | outcome [7] | Potency [8] | Potency [9] | Potency [10] | Potency [11] | Potency [12] | Potency [13] | Potency [14] | Potency [15] | Potency [17] | Potency [16]

O=C(CCCCl)c1ccc(F)cc1
inactive: Potency [1] | Potency [2] | Potency [3] | Potency [4] | Potency [5] | Potency [6] | outcome [7] | Potency [10] | Potency [11] | Potency [12] | Potency [13] | Potency [14] | Potency [15] | Potency [17] | Potency [16]

O=[N+]([O-])C(Br)Br
inactive: Potency [1] | Potency [2] | Potency [3] | Potency [4] | Potency [5] | Potency [6] | outcome [7] | Potency [8] | Potency [9] | Potency [10] | Potency [11] | Potency [12] | Potency [13] | Potency [14] | Potency [15] | Potency [17] | Potency [16]

C#CCO
inactive: Potency [1] | Potency [2] | Potency [3] | Potency [4] | Potency [5] | Potency [6] | outcome [7] | Potency [8] | Potency [9] | Potency [10] | Potency [11] | Potency [12] | Potency [13] | Potency [14] | Potency [15] | Potency [17] | Potency [16]

c1ccc(N=NNc2ccccc2)cc1
inactive: Potency [1] | Potency [3] | Potency [4] | Potency [5] | Potency [6] | outcome [7] | Potency [8] | Potency [9] | Potency [11] | Potency [13] | Potency [16]
active: Potency [2] 56.4 µM and 48.6 µM | Potency [12] 56.4 µM | Potency [14] 28.3 µM | Potency [15] 31.7 µM and 30.6 µM
